From PubChem
MLL AF4-AF9 inh = MLL-AF4/AF9 protein interaction inhibition | AID 651704 | inhibition, % at 10 µM | 350,000 compounds, 0.47% hits | P42568 | AlphaScreen, biotin-AF4 peptide binding to FLAG-AF9;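 active = every replicate reaching a set inhibition limit, whatever the replicate mean, cut at about 25% in these data; inconclusive = mean inhibition reaches that limit but some replicates miss it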
Target sequence (P42568 whole entry, looked up): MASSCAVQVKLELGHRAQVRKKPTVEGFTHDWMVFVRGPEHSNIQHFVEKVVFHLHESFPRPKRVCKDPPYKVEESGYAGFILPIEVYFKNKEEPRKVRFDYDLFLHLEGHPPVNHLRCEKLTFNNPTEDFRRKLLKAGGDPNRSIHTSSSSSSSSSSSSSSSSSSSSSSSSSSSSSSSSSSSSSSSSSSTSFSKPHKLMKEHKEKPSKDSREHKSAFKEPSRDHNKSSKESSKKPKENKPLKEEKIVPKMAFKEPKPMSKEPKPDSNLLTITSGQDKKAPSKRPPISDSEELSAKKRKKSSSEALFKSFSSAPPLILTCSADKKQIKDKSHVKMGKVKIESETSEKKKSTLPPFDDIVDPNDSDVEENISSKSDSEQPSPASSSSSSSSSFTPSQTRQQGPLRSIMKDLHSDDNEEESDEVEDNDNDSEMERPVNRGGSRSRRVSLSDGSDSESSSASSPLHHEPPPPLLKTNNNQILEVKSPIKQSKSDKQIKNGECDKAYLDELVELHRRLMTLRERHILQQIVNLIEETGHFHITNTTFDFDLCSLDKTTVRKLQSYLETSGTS
FGF22 binding = FGF22 (human) thermal shift binding. Q9HCT0. recombinant FGF22 thermal shift, SYPRO orange fluorescence; percent of sucrose octasulfate shift, DMSO zero. activity (Tm shift, normalised), % at 9.99 µM. 340,000 compounds, 1.5% hits;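 active = mean Tm shift, scaled 0 neutral to 100 positive control, at about 1.3% or above, every replicate too, limit read from the data; inconclusive = no clear call, values can overlap the other calls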
esBAF inh = blocks esBAF chromatin remodeling in mouse ES cells. Bmi1-luciferase knock-in reporter, 24 h; 100% = twice the neutral-well signal. reporter increase, % at 12.5 µM. 350,000 compounds, 2% hits; in the data active = activation above about 40%; inconclusive = no clear call, values can overlap the other calls;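 also: a rise in the Bmi1 reporter signal indicates esBAF inhibition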
SMARCA2 activ = increases SMARCA2 function in MMTV reporter cells | MG213 cells, MMTV-luciferase reporter, dexamethasone, overnight | activation, % at 9.1 µM | 370,000 compounds, 1% hits; in the data active = activation above about 7.8%
MITF act = increases MITF-driven TRPM1 promoter luciferase signal; SK-MEL-5 TRPM1-promoter luciferase, 24 h; % of positive control, neutral wells = 0; activation, % at 12.5 µM; 300,000 compounds, 0.75% hits; AID 588334;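 active = mean activation of at least 80% with every replicate also reaching 80%; inconclusive = mean reaches 80% but some replicate falls short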
Wnt bcat act = Wnt/beta-catenin pathway activation | Wnt/beta-catenin reporter cell assay, activator, plate reader | activation, % at 9.35 µM | 300,000 compounds, 1.2% hits | AID 743398; in the data active = activation above about 30%, passing the limit was not always enough; inconclusive = no clear call, values can overlap the other calls
SMARCA2 act conf = confirmation of SMARCA2 (BRM) function activators | shares compounds with SMARCA2 activ | MG213 cells, MMTV-luciferase with dexamethasone, luminescence, overnight; MG213 cells expressing E1A, Rb sequestered; DMSO wells 0%, reference activator 100% | AID 652260 | 3,500 compounds, 30% hits | activation, % at 9.1 µM;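 active = activation above its plate's cutoff, the mean activation of tested wells plus 3 SD, cut at about 7.9% in these data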
GAL4-VP16 Luc = activates GAL4-VP16 luciferase, flagging SMARCA2 activator hits. HEK293 GAL4-VP16 pG5luc reporter, luciferase luminescence; scaled: DMSO wells 0%, SAHA wells 100%. 3,500 compounds, 41% hits. shares compounds with SMARCA2 activ. activation, % at 9.1 µM;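 active = activation above the solvent-only control well mean plus 3 SD, averaged across control plates, cut at about 5.2% in these data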
Numbers stand for hits. Rows were chosen to be rich in hits. Some 4.3% of all compounds tested hit in one or more screens of this group.

What do the screens show for `N#CC(C#N)=C1SC(=Nc2ccccc2)C(=Nc2ccccc2)N1c1ccccc1`?
MLL AF4-AF9 inh: inactive; FGF22 binding: inactive; SMARCA2 activ: 13.8; MITF act: inactive; Wnt bcat act: 56.0; SMARCA2 act conf: inactive; GAL4-VP16 Luc: inactive

Results for O=C(C[C@H]1C=C[C@H](NC(=O)Nc2cc(F)ccc2F)[C@@H](CO)O1)NCc1ccc2c(c1)OCO2 ?
MLL AF4-AF9 inh: inactive; FGF22 binding: inactive; esBAF inh: inactive

How did Cn1cccc1C(=O)NCC1COc2ccccc2O1 (stereo not drawn) do in these assays?
MLL AF4-AF9 inh: inactive; FGF22 binding: inactive; esBAF inh: 55.5; SMARCA2 activ: 11.3; MITF act: 88.3; Wnt bcat act: inconclusive; SMARCA2 act conf: 10.0; GAL4-VP16 Luc: 7.1

What do the screens show for `O=C(COc1ccccc1CNCc1ccccc1)Nc1ccccc1`?
esBAF inh: inactive; SMARCA2 activ: 9.9; MITF act: inactive; SMARCA2 act conf: inactive; GAL4-VP16 Luc: inactive

What do the screens show for `COc1ccccc1OCCn1nnc2ccccc21`?
MLL AF4-AF9 inh: inactive; FGF22 binding: inactive; esBAF inh: inactive; SMARCA2 activ: 11; Wnt bcat act: inactive; SMARCA2 act conf: inactive; GAL4-VP16 Luc: inactive

How did COc1ccc(CN2CC3(CCN(C(=O)C4CC4)CC3)c3c(n(C)c4cc(OC)ccc34)[C@H]2CO)cc1 do in these assays?
MLL AF4-AF9 inh: inactive; FGF22 binding: inactive

What do the screens show for `COc1ccccc1C(=O)OCCc1ccccc1`?
MLL AF4-AF9 inh: inactive; FGF22 binding: inactive; esBAF inh: 78.4; SMARCA2 activ: 11.3; MITF act: 141.2; Wnt bcat act: inactive; SMARCA2 act conf: inactive; GAL4-VP16 Luc: 6.5

What do the screens show for `C/C(=N\N1C(=O)c2ccccc2NC1c1ccccc1)c1ccccc1O` (stereo not drawn)?
MLL AF4-AF9 inh: inactive; FGF22 binding: inactive; esBAF inh: inactive; SMARCA2 activ: 9.9; MITF act: inactive; Wnt bcat act: inactive; SMARCA2 act conf: inactive; GAL4-VP16 Luc: 5.7

Results for FC(F)(F)c1cccc(-c2nc(-c3ccncc3)no2)c1 ?
MLL AF4-AF9 inh: inactive; FGF22 binding: inactive; esBAF inh: inactive; SMARCA2 activ: 9.2; Wnt bcat act: inactive; SMARCA2 act conf: inactive; GAL4-VP16 Luc: inactive

Results for Cn1c(=O)c2cc(S(=O)(=O)NC(C(=O)Nc3cccnc3)c3ccccc3)ccc2n(C)c1=O (stereo not drawn) ?
MLL AF4-AF9 inh: inactive; FGF22 binding: inactive; esBAF inh: inactive; SMARCA2 activ: 10; Wnt bcat act: inactive; SMARCA2 act conf: inactive; GAL4-VP16 Luc: inactive

What do the screens show for `Cc1cc(C)c2c(N)c3ccccc3nc2n1`?
esBAF inh: inactive; SMARCA2 activ: 19.1; Wnt bcat act: inactive; SMARCA2 act conf: 29.7; GAL4-VP16 Luc: inactive

What do the screens show for `COc1cccc(CN2CCN(Cc3cc4ccccc4[nH]3)CC2CCO)c1` (stereo not drawn)?
MLL AF4-AF9 inh: inactive; FGF22 binding: inactive; esBAF inh: inactive; SMARCA2 activ: inactive; MITF act: inactive; Wnt bcat act: inactive

Results for NC(=O)c1c(NC(=O)c2ccncc2)sc2c1CCCC2 ?
MLL AF4-AF9 inh: inactive; FGF22 binding: inactive; SMARCA2 activ: inactive; MITF act: inactive; Wnt bcat act: inactive

How did O=C(O)c1ccc(/C=C2\CCCc3c2nc2ccccc2c3C(=O)O)cc1 do in these assays?
MLL AF4-AF9 inh: inactive; FGF22 binding: inactive; esBAF inh: inactive; SMARCA2 activ: inactive; MITF act: inactive; Wnt bcat act: inactive

Results for O=C(Nc1ccc(Cl)cc1)Nc1nnc(-c2ccncc2)s1 ?
SMARCA2 activ: inactive; MITF act: inactive; Wnt bcat act: inactive

How did Cc1noc(C)c1NC(=O)N(C)C[C@H]1Oc2c(NS(=O)(=O)c3ccc(Cl)cc3)cccc2C(=O)N([C@H](C)CO)C[C@@H]1C do in these assays?
MLL AF4-AF9 inh: inactive; FGF22 binding: inactive; esBAF inh: inactive

Results for CN(C)c1cccc(CNC(=O)c2csc([C@@H]3O[C@H](CO)[C@@H](O)[C@H]3O)n2)c1 ?
MLL AF4-AF9 inh: inactive; FGF22 binding: inactive; esBAF inh: inactive; SMARCA2 activ: 8.3; Wnt bcat act: inactive; SMARCA2 act conf: inactive; GAL4-VP16 Luc: inactive

How did CCN(CC)C(=O)CN(C#N)c1nc(OC)nc(N(C)C)n1 do in these assays?
esBAF inh: inactive; SMARCA2 activ: 8.9; Wnt bcat act: inactive; SMARCA2 act conf: inactive; GAL4-VP16 Luc: inactive

How did CN1CCCC1CCNc1ccc2sc3ccccc3c(=O)c2c1 (stereo not drawn) do in these assays?
MLL AF4-AF9 inh: 26; FGF22 binding: inactive; esBAF inh: inactive; SMARCA2 activ: 11; MITF act: 108; Wnt bcat act: inactive; SMARCA2 act conf: 14; GAL4-VP16 Luc: 7.5

Results for Cc1cc(COc2ccccc2OCc2cc(C)no2)on1 ?
esBAF inh: inactive; SMARCA2 activ: inactive

How did COc1cccc(OCCOc2ccc(/C=C3\C(=N)N4N=C(S(C)(=O)=O)SC4=NC3=O)cc2OC)c1 do in these assays?
MLL AF4-AF9 inh: inactive; FGF22 binding: inactive; esBAF inh: inactive; SMARCA2 activ: inactive; MITF act: inactive; Wnt bcat act: inactive

What do the screens show for `C#CCOCCOCCOCCNc1nc(N2CCN(C(=O)[C@H](CCCN=C(N)N)n3cc(C(N)[C@@H](C)CC)nn3)CC2)nc(N2CCN(C(=O)[C@H](CCC(=O)O)n3cc([C@@H](N)CC(N)=O)nn3)CC2)n1` (stereo partly drawn)?
MLL AF4-AF9 inh: inactive; FGF22 binding: inactive; esBAF inh: inactive; SMARCA2 activ: inactive; MITF act: inactive; Wnt bcat act: inactive

What do the screens show for `Cc1ccc(O)c(NC(=O)CN(C)S(=O)(=O)c2ccc(Cl)cc2)c1`?
MLL AF4-AF9 inh: inactive; FGF22 binding: inactive; esBAF inh: inactive; SMARCA2 activ: 10.9; MITF act: inactive; Wnt bcat act: inactive; SMARCA2 act conf: inactive; GAL4-VP16 Luc: inactive

How did Cc1ccc(NC(=S)NC2CC3CCCC(C2)N3Cc2ccco2)cc1 (stereo not drawn) do in these assays?
MLL AF4-AF9 inh: inactive; FGF22 binding: inactive; esBAF inh: inactive; SMARCA2 activ: 10; MITF act: inactive; Wnt bcat act: inactive; SMARCA2 act conf: inactive; GAL4-VP16 Luc: inactive

What do the screens show for `CCCC#Cc1ccc([C@@H]2[C@@H](CO)N3C(=O)CN(C(=O)Nc4ccc(F)cc4)C[C@H]23)cc1`?
MLL AF4-AF9 inh: inactive

What do the screens show for `Cc1[nH]ccc2cc3nc4ccccc4c3cc12`?
MLL AF4-AF9 inh: inactive; FGF22 binding: inactive; esBAF inh: inactive; SMARCA2 activ: 18.0; Wnt bcat act: inactive; SMARCA2 act conf: 75.5; GAL4-VP16 Luc: inactive

What do the screens show for `O=C1NC[C@H](CCCCN2C[C@H](Cc3ccc(O)cc3)N(CCc3ccc(O)cc3)C(=O)C2=O)N(CC2CCCCC2)C1=O`?
MLL AF4-AF9 inh: inactive; FGF22 binding: inactive; SMARCA2 activ: 8.5; Wnt bcat act: inactive; SMARCA2 act conf: inactive; GAL4-VP16 Luc: inactive

What do the screens show for `Fc1ccc(/C=N/Nc2nccnc2Cl)cc1`?
MLL AF4-AF9 inh: inactive; FGF22 binding: inactive; esBAF inh: inactive; SMARCA2 activ: 9.5; Wnt bcat act: inactive; SMARCA2 act conf: 8.4; GAL4-VP16 Luc: 7.8

What do the screens show for `O=C(c1[nH]ncc1-c1cccc(Br)c1)C1CO1` (stereo not drawn)?
MLL AF4-AF9 inh: inactive; FGF22 binding: inactive; SMARCA2 activ: 10.8; MITF act: inactive; Wnt bcat act: inactive; SMARCA2 act conf: 12.1; GAL4-VP16 Luc: inactive

Results for COC(=O)C1=C(C)N(C)C(=NCc2ccc3c(c2)OCO3)NC1c1ccccc1 (stereo not drawn) ?
MLL AF4-AF9 inh: inactive; FGF22 binding: inactive; SMARCA2 activ: inactive; Wnt bcat act: inactive
